Binding signal and Kd data for 37 sequences are collected here from PMC5913336, “True equilibrium measurement of transcription factor-DNA binding affinities using automated polarization microscopy”.

Oc, sequence (P22810 52-141): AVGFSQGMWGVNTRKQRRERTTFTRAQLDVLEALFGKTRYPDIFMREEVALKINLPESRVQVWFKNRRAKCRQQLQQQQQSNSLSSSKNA

The assay concerns the target Oc (Drosophila melanogaster, UniProt P22810 52-141). The experiment in a line: FP; 33 mM phosphate pH 7.0, 90 mM NaCl, 0.01% Tween 20, 0.1 mM DTT, 0.5% agarose; room temperature. Particulars: tags: N-GST (pGEX-6P-1, kept); dsDNA, one strand shown.
Turning to AGTTAATCCCCC, the binding signal is 1.11 Kd / Kd of best base at the position.

With AGTTAATCCCAT, the binding signal was 1.11 Kd / Kd of best base at the position.

As for AGTTAATCACCT, the binding signal was 7.07 Kd / Kd of best base at the position.

In the case of GGTTAATCCCCT, the binding signal is 1.35 Kd / Kd of best base at the position.

AGATAATCCCCT: the binding signal was 183 Kd / Kd of best base at the position.

On to AGTTAATACCCT, for which the binding signal is 251 Kd / Kd of best base at the position.

In the case of AGTCAATCCCCT, the binding signal is 340 Kd / Kd of best base at the position.

As to AGTAAATCCCCT, the binding signal is 19.8 Kd / Kd of best base at the position.

Consider AGTTAATCCCTT, for which the binding signal was 1.11 Kd / Kd of best base at the position.

Sequence AGTTAATCCCCT yielded a dissociation constant Kd of around 3.8 nM.

Turning to AGTTAATGCCCT, the binding signal is 140 Kd / Kd of best base at the position.

Take AGTTAATCCCCG: the binding signal is 1.11 Kd / Kd of best base at the position.

For the sequence AGTTAATCCACT, the binding signal was 1.54 Kd / Kd of best base at the position.

With AGGTAATCCCCT, the binding signal was 3.1 Kd / Kd of best base at the position.

For AGTTAATCCGCT, the binding signal is 1.09 Kd / Kd of best base at the position.

Consider AGTTGATCCCCT, for which the binding signal is 15.1 Kd / Kd of best base at the position.

In the case of AGTTAGTCCCCT, the binding signal is 6.2 Kd / Kd of best base at the position.

Turning to AGTTACTCCCCT, the binding signal was 12 Kd / Kd of best base at the position.

For AGTTAAACCCCT, the binding signal was 93.6 Kd / Kd of best base at the position.

Take AGTTAATCCCGT: the binding signal was 1.2 Kd / Kd of best base at the position.

As for ATTTAATCCCCT, the binding signal is 2.15 Kd / Kd of best base at the position.

With AGTTAATCTCCT, the binding signal was 3.07 Kd / Kd of best base at the position.

Turning to AGTTCATCCCCT, the binding signal is 177 Kd / Kd of best base at the position.

On to AGTTTATCCCCT, for which the binding signal is 1.7 Kd / Kd of best base at the position.

For the sequence AGTTAATCCCCA, the binding signal was 1.11 Kd / Kd of best base at the position.

Turning to ACTTAATCCCCT, the binding signal is 1.03 Kd / Kd of best base at the position.

For the sequence AGTTAATTCCCT, the binding signal is 123 Kd / Kd of best base at the position.

Take AGTGAATCCCCT: the binding signal is 176 Kd / Kd of best base at the position.

As to AATTAATCCCCT, the binding signal was 2.08 Kd / Kd of best base at the position.

As for AGCTAATCCCCT, the binding signal was 2.31 Kd / Kd of best base at the position.

In the case of AGTTAACCCCCT, the binding signal was 60 Kd / Kd of best base at the position.

With AGTTAATCGCCT, the binding signal is 6.1 Kd / Kd of best base at the position.

In the case of AGTTAAGCCCCT, the binding signal was 18 Kd / Kd of best base at the position.

In the case of AGTTATTCCCCT, the binding signal was 16.4 Kd / Kd of best base at the position.

As to AGTTAATCCTCT, the binding signal is 1.44 Kd / Kd of best base at the position.

As to TGTTAATCCCCT, the binding signal is 3.64 Kd / Kd of best base at the position.

For CGTTAATCCCCT, the binding signal is 2.09 Kd / Kd of best base at the position.

What is called Kd is the concentration at which binding is half-saturated.
